Screening data: PubChem BioAssay, National Center for Advancing Translational Sciences (NCATS)
Most compounds without a hit are left out; they make up all but 17% or so of the library.
HepG2 viability: kills HepG2 cells in TGF-b inhibitor counter-screen; Potency, µM (series often up to 46.1 µM), without a hit: at the top dose activity change, negative = cytotoxicity, usual class: cytotoxic; HepG2 CAGA-GFP viability, ATP luminescence, 18 h; 410,000 compounds, 0.76% hits; AID 588856
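CellTiter-Glo luminescence gave cytotoxicity after 18 hours at 37 degrees C. The cells were HepG2 CAGA-GFP in 1% FBS DMEM, stimulated with 500 pg/mL TGF-beta after compound addition. %Activity was normalised to no-cell wells (complete cell-killing) and DMSO (no toxicity), and curves were fitted and classified.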
ATXN viability: reduces viability in counter-screen for ATXN expression inhibitors. S2 cells (HEK-293 line with an ATXN2-luciferase reporter) viability, CellTiter-Fluor protease fluorescence, 24 h. Potency, µM (top dose mostly 56.7 µM), usual class: cytotoxic. 400,000 compounds, 0.49% hits. AID 651635; also: nearly all actives have a fitted effect of over 40% in size
ATXN2 expr inh: reduces ATXN2 reporter expression in HEK-293 cells; HEK-293 ATXN2-luciferase reporter, luminescence, 24 h; Potency, µM (series often up to 57 µM), for the others: top-dose activity change, negative = inhibition, hits mostly inhibitors; 360,000 compounds, 0.72% hits; also: % is scaled to controls: 0 for no effect and ±100 for the full control effect; nearly all actives have a fitted effect of over 55% in size
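ATXN2-luciferase reporter cells (luciferase flanked by upstream and downstream ATXN2 gene portions) were treated 24 h at 37 °C with compounds at up to 57 uM. SteadyGlo luminescence gave expression; GF-AFC fluorescence gave viability.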
TDP1 cell noCPT: qHTS for Inhibitors of human tyrosyl-DNA phosphodiesterase 1 (TDP1): qHTS in cells in absence of CPT; 420,000 compounds, 15% hits; DT40 Tdp1-/- hTDP1 cells, no CPT, ATP luminescence, 48 h; Potency, µM (doses to about 46.2 µM), for the others: at the highest dose activity change, negative = growth inhibition, actives largely listed as inhibitors; also: % is scaled to controls: 0 for no effect and ±100 for the full control effect; nearly all actives have a fitted effect of over 55% in size
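Luminescent ATP content (CellTiter-Glo) served as the growth readout. Knockout chicken DT40 cells expressing human TDP1 were exposed to compounds without camptothecin for a minimum 48 hr at 37 °C.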
DT40 TDP1 CPT: growth inhibition of DT40 Tdp1-/-;hTDP1 cells with camptothecin (screen for TDP1 inhibitors); 420,000 compounds, 12% hits; chicken DT40 Tdp1-/-;hTDP1 cells + 20 nM CPT, ATP luminescence, 48 h; Potency, µM (series often up to 46.2 µM), without a hit: at the highest dose activity change, negative = growth inhibition, hits mostly inhibitors; AID 686979; also: % is scaled to controls: 0 for no effect and ±100 for the full control effect; nearly all actives have a fitted effect of over 55% in size
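Chicken DT40 Tdp1-/- cells stably complemented with human TDP1 were seeded at 400 cells/well in medium containing 20 nM camptothecin, exposed to pin-transferred compounds, and grown at 37 °C for at least 48 hr. Viability was read as ATP luminescence.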
TGFb inhibitor: TGF-b pathway inhibition. Potency, µM (top dose mostly 46.1 µM), inactives show top-dose activity, negative = inhibition, actives largely listed as inhibitors. HepG2 CAGA-GFP TGF-b/SMAD3 reporter, GFP fluorescence, 18 h; TGF-beta stimulated, 500 pg/mL final. 410,000 compounds, 1.2% hits; also: % is scaled to controls: 0 for no effect and ±100 for the full control effect; nearly all actives have a fitted effect of over 65% in size
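Inhibition was scored as loss of TGF-beta-induced (500 pg/mL final, 18 hours, 37 degrees C) GFP in HEPG2 cells carrying a CAGA-GFP reporter, in DMEM with 1% FBS. Well GFP was summed per cell; Activity was normalised to unstimulated and stimulated DMSO wells, then concentration-response fitting.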
An asterisk follows results filed as active; i = inactive; u = inconclusive; x = no result given; [ ] = another dose, or the depositor's remark. Calls follow the shape of the dose curve; as a rule, active = well fitted curve in the direction sought with a large enough effect; inconclusive = small, poorly fitted or top-dose-only effect, or another doubt; inactive = no such curve, though single readings can be large; an effect the other way counts as inactive or inconclusive. Potency is read from the fitted curve at half-maximal effect.

SMILES	HepG2 viability	ATXN viability	ATXN2 expr inh	TDP1 cell noCPT	DT40 TDP1 CPT	TGFb inhibitor
CCCn1c(SCC(=O)NC2CCCCC2)nnc1-c1cccnc1	-2.0%	i	2.6%	1.2%	8.7%	11.4%
Oc1c(CN2CCCCC2)ccc2cccnc12	-31.1%	u	u	1.03µM*	1.64µM*	u
CS(=O)(=O)N1CCN(C(=O)c2cc(-c3cccnc3)nc3ccc(Br)cc23)CC1	-7.5%	i	50.0%	9.2µM*	-4.1%	1.2%
COCCn1c(CN2CCN(C(=O)c3ccco3)CC2)nc2c1c(=O)n(C)c(=O)n2C	-0.9%	i	3.5%	16.4%	-14.5%	-2.5%
COc1ccc(Cn2c(CO)cnc2SCc2ccc(F)cc2)cc1	-9.4%	i	3.2%	18.4µM*	u	-7.8%
O=C(CCn1c(=O)c2cccn2c2ccc(F)cc21)NCCc1ccccc1	3.6%	i	-7.4%	18.4µM*	20.6µM*	u
S=c1nccc(-c2ccc(Cl)cc2)[nH]1	13.8%	i	10.3%	20.6µM*	u	-2.3%
CNS(=O)(=O)c1cccc(C(=O)OCc2cc(=O)oc3c(C)c(O)ccc23)c1	-19.0%	i	u	18.4µM*	u	u
COc1cccc(S(=O)(=O)N2CCN(c3nc(-c4cccs4)nc4ccccc34)CC2)c1	x	x	x	10µM*	14.1µM*	x
COc1cc(OC)cc(C(=O)N2c3ccc(F)cc3CCC2C)c1 (stereo unspecified)	8.1%	i	-2.5%	11.6µM*	10.3µM*	0.5%
COCCCN1C(=O)N(c2ccccc2)C(=O)C1CC(=O)Nc1ccc(F)cc1 (stereo unspecified)	-16.5%	i	-7.7%	-1.4%	u	-2.4%
Oc1ccc(N2CCN(c3ccnc4cc(Cl)ccc34)CC2)cc1	-3.1%	i	u	23.1µM*	u	0.3%
Cc1cccc(C(=O)N2CCc3cc(CNC(=O)CSc4ccccc4)ccc32)c1	16.2%	x	x	-15.0%	1.0%	43.1%
CC(NC(=O)Cn1cccc1C(=O)c1ccccc1)c1ccccc1 (stereo unspecified)	2.8%	i	11.2%	u	13µM*	0.8%
COc1ccccc1N1CCN(CC(=O)NCc2ccc(Cl)cc2)CC1	-10.2%	u	x	u	-13.0%	-18.1%
CCC(C)Sc1ccc(-c2nc3ccc(C)cn3c2NC2CCCCC2)cc1 (stereo unspecified)	-26.4%	u	-16.0%	8.2µM*	7.31µM*	1.1%
CCOc1ccccc1NC(=S)N1CCN(c2cccc(OC)c2)CC1	0.0%	i	-2.8%	u	20.6µM*	-19.2%
CCOC(=O)c1c(C)nc(-c2ccccc2)nc1N	1.7%	i	99.1%	-17.4%	0.8%	1.3%
COc1ccc(NC(=S)N2CCCN(Cc3cc(C)ccc3C)C2)cc1	-2.8%	i	-26.7%	u	u	-9.5%
COc1ccc(CCNc2nc(C)c(C(C)=O)s2)cc1OC	-5.9%	i	9.8%	u	u	11.0%
CCOc1ccc(C(=O)NCC(=O)N2CCN(Cc3ccccc3)CC2)cc1	-12.6%	i	-13.5%	-25.7%	-5.6%	-17.3%
Cc1ccn2c(=O)c(NC(=O)c3ccc(Br)o3)c(C)nc2c1	0.0%	i	3.0%	-16.3%	1.0%	12.3%
CN(CCOc1ccc(Br)cc1)CC(O)COc1ccc(C#N)cc1 (stereo unspecified)	-39.6%	i	u	4.11µM*	u	u
COc1ccccc1N1CCN(c2ncnc3sc(C(=O)NCC4CCCO4)c(C)c23)CC1 (stereo unspecified)	-14.8%	i	-8.9%	13µM*	u	-4.0%
CS(=O)(=O)c1ccc(Cl)c(NC(=O)c2ccc(-n3cncn3)c([N+](=O)[O-])c2)c1	2.5%	i	x	-8.2%	-17.5%	0.8%
SMILES	HepG2 viability	ATXN viability	ATXN2 expr inh	TDP1 cell noCPT	DT40 TDP1 CPT	TGFb inhibitor
COCc1cc(=O)n2[nH]c(-c3cccc(Br)c3)cc2n1	-2.1%	u	36.9%	u	-2.9%	9.3%
Cc1cccc(CSc2ncc(Cl)c(C(=O)Nc3sc4c(c3C(N)=O)CCCC4)n2)c1	-0.3%	i	10.9%	8.2µM*	23.1µM*	u
O=C(COC(=O)CCc1c[nH]c2ccccc12)NCc1ccc2c(c1)OCO2	-4.3%	i	-15.1%	-21.8%	2.3%	-1.8%
COc1ccc(NC(=O)CN(c2ccc(F)cc2)S(=O)(=O)c2ccccc2)c(OC)c1	-26.7%	i	-28.1%	u	u	-3.2%
Cc1cc2cc(C=O)c(Cl)nc2cc1C	-34.0%	i	29.9%	18.4µM*	u	3.7%
Cc1cc(S(=O)(=O)NCC(c2ccc3c(c2)OCO3)N2CCOCC2)ccc1F (stereo unspecified)	-28.4%	i	7.2%	u	u	11.5%
Cc1ccccc1C(=O)/C(C#N)=N/Nc1c(C)n(C)n(-c2ccccc2)c1=O	-5.3%	u	7.08µM*	3.66µM*	4.61µM*	u
COc1ccccc1N(C)S(=O)(=O)c1ccc(C(=O)N2CCCc3ccccc32)cc1	1.5%	u	-29.4%	23.1µM*	20.6µM*	-14.2%
Cc1cc(C(=O)NNC(=O)c2c(-c3c(Cl)cccc3Cl)noc2C)no1	0.0%	i	4.3%	-2.0%	-7.4%	-5.8%
CN(C)C=Nc1nonc1-c1ccc(Cl)cc1	-23.7%	i	x	-4.1%	1.1%	-17.3%
CCc1ccc(OCc2nc(-c3ccc(OC)cc3)no2)c(Br)c1	-41.8%	x	x	u	-11.9%	0.0%
O=C(COC(=O)/C=C/c1cccs1)Nc1ccc2ccccc2c1	-3.6%	i	4.8%	-5.2%	-16.9%	-9.6%
Cc1c(C(C)C)c(=O)n(-c2ccc(S(=O)(=O)NC3CC3)cc2)n1C	10.8%	i	-25.7%[11.3 µM]	10.3µM*	-5.3%	-2.6%
COc1ccc(S(=O)(=O)N2CCN(Cc3ccccc3)CC2)cc1	-19.3%	i	-8.9%	u	-26.5%	-12.3%
Cc1ccc(CNC(=O)CCC(=O)N2CC3CCCN3c3ccccc32)cc1 (stereo unspecified)	-8.6%	x	x	18.4µM*	5.17µM*	u
O=C(C1CCN(S(=O)(=O)c2ccccc2)CC1)N1CCN(c2ccccc2)CC1	0.0%	i	-5.3%	20.6µM*	u	-4.3%
O=C(C1CCCN(S(=O)(=O)c2cccc3nonc23)C1)N1CCC(Cc2ccccc2)CC1 (stereo unspecified)	-20.3%	i	27.6%	18.4µM*	20.6µM*	-16.0%
